# Measurements reported in ChEMBL document CHEMBL3988442, “University of Dundee, Small-Polar-MMV Screening Library” (2021).
# The campaign covered roughly 48,000 compounds. About 13,000 (27%) showed an effect of 50% or more. The list shows a part of the results.
# Tested on: Wolbachia pipientis
# Assay: Anti-Wolbachia Cell-Based Screen
# Format: functional
# Design: scale not given: in the data most compounds retested in dose-response had high values
# Conditions: 5 µM
row,Compound,Percent Effect [%]
1,COc1ccc(S(=O)(=O)N2CC(CC(=O)O)c3ccccc32)cc1 (configuration not stated),-7.807
2,Cc1ccc(CC(=O)N2CCCC(c3cc(C)[nH]n3)C2)cn1 (configuration not stated),-0.4689
3,CSc1ncc(C(=O)N2CCC(O)(CN3CCOCC3)C(C)(C)C2)cn1 (configuration not stated),-3.216
4,CS(=O)(=O)NC(=O)CCc1cccc(OC2CCCC2)c1,2.726
5,CN(C)C(=O)c1ccc2c(c1)N(C)C(CC(=O)NC(CO)CO)CO2 (configuration not stated),0.9161
6,CCn1cnnc1CNC(=O)NC(c1ccc(OC)cc1)C1CC1 (configuration not stated),-3.354
7,CN(Cc1ccon1)C(=O)CN1C(=O)OC(C)(C)C1=O,-6.77
8,Cc1noc(OCc2ccc(C#N)cc2)n1,3.288
9,COCCN1CCN(c2ncnc3nc(C)cc(C)c23)CC1,-19.86
10,CNC(=O)CN1CCC(c2cc(OC)cc(OC)c2)C1 (configuration not stated),8.564
11,O=c1ccc2c(n1CCN1CCCC1)CCN(c1ncccn1)CC2,103.5
12,CNc1cc(-c2ccncc2)ncn1,104.2
13,Fc1ccc(CN2CCCn3cnc(COCC4CC4)c3C2)cc1.O=C(O)C(F)(F)F,3.17
14,O=C1CC(c2ccncc2)c2c(c(C(=O)O)cn2-c2ccc(F)cc2)N1 (configuration not stated),5.752
15,OCC1(O)CCCN(Cc2noc(-c3ccccc3)n2)C1 (configuration not stated),97.27
16,CCn1cnnc1CNC(=O)N1CCN(c2cccc(C)c2)CC1,81.4
17,CC(=O)NCCC1CCCCN1S(=O)(=O)c1cccc(F)c1 (configuration not stated),85.51
18,CN[C@@H](CO)C(=O)NCc1cc2n(n1)CCCN(C1CCCCC1)C2,120.8
19,CCNc1nc(C)c(C(=O)N2CCC(C(O)Cc3ccccc3)CC2)s1 (configuration not stated),94.25
20,CN(Cc1nccn1C)CC1CCOc2ccccc2C1 (configuration not stated),12.56
21,COc1ccc(CCC(C)Nc2cccc(SC)c2)cc1 (configuration not stated),100.8
22,O=C(Nc1ccccc1F)N(CCO)CCOCC(F)(F)F,-14.38
23,Nc1nc(CCNc2ncnc3c2CCN(C(=O)C2CC2)C3)cs1,-7.691

row,Compound,Percent Effect [%]
1,Cn1cc(CN2CCc3ccc(=O)n(CC4CC4)c3CC2)cn1,115.2
2,CNC(=O)Cc1ccccc1NC(=O)C1CCN(C2CCCCC2)C1 (configuration not stated),-1.289
3,Cc1cnc(C(=O)NCC(c2ccc(C)o2)N2CCOCC2)cn1 (configuration not stated),-11.84
4,CCn1cc(NC(=O)NCC(O)CN2CCCCC2)cn1 (configuration not stated),-8.278
5,Cn1nccc1-c1nnn2c1COCC(CNCC1CC1)C2.O=C(O)C(F)(F)F.O=C(O)C(F)(F)F (configuration not stated),95.94
6,CCS(=O)(=O)N1CCC(c2nnc(CN3CCCCCC3)n2C)CC1,-3.352
7,Cn1cc(C[C@H]2[C@H](O)CCN2C(=O)C2CCCC2)cn1,-2.611
8,COCCC(=O)N1C[C@@H](O)[C@H](N2CCN(c3ccccc3)CC2)C1,133.4
9,Cc1nnc(CNC(=O)CC2CCc3ccccc32)o1 (configuration not stated),1.636
10,CCn1ccc2cc(NC(=O)CC3CCCO3)ccc21 (configuration not stated),3.531
11,COc1ccc(CNc2nncs2)cc1F,-12.2
12,O=C(c1ccc(C2CCCN2C(=O)c2ccoc2)s1)N1CCOCC1 (configuration not stated),-19.01
13,COc1ccc(S(=O)(=O)NC(=O)COC2CCCC2)cc1,110.1
14,CN1CCc2nc(C3CCCN(C(=O)CC(C)(C)C)C3)ncc2C1 (configuration not stated),119.8
15,Cc1ccc(C(=O)N2CCc3ncnc(-c4cnn(C)c4)c3CC2)o1,96.64
16,CN(CCC(C)(C)O)C(=O)C1CCC(=O)N(Cc2ccc(Cl)cc2)C1 (configuration not stated),-7.945
17,CC(C)NC(=O)c1ccc2nnc(C3CCN(C(=O)NC(C)C)C3)n2c1 (configuration not stated),5.911
18,c1ccc(-c2nnc([C@H]3CCN(C4CCOCC4)C3)o2)cc1,-19.45
19,Cl.NCCNS(=O)(=O)Cc1ccc(Br)cc1,-57.57
20,COCc1nnn2c1CN(C(=O)c1ccnnc1)CCC2,-7.41
21,CC1CCc2nc(O)c(C(=O)NCc3ccncc3)cc2C1 (configuration not stated),0.9729
22,Cc1ncccc1OC1(C(=O)NCCc2ccccn2)CCNCC1,-3.101
23,CCN(CC)c1ncnc2c1CCN(c1ccc(C)nn1)CC2,109.1

row,Compound,Percent Effect [%]
1,O=C(NCC1=CCCCC1)C(c1cccnc1)N1CCOCC1 (configuration not stated),-8.257
2,Cc1ccc(CN2CCN(C(=O)C3CCC3)[C@@H]3CS(=O)(=O)C[C@@H]32)cc1C,4.312
3,CCS(=O)(=O)N(C)C1CCN(C(=O)c2ccc(Cl)cc2)CC1,-4.195
4,CN(C)C(=O)[C@H]1CCS(=O)(=O)[C@@H]2CN(c3ncccn3)C[C@H]12,99.37
5,Cc1noc(CN2CCN(CC(C)O)CC2)n1 (configuration not stated),16.1
6,CCCS(=O)(=O)N1C[C@@H]2CN(Cc3ccoc3)CCO[C@@H]2C1.O=C(O)C(F)(F)F,45.1
7,CC(C)(CNCc1ccc(OCc2cscn2)cc1)C(N)=O.Cl,0.3922
8,Cn1ccnc1C1CCN(S(=O)(=O)c2ccc3[nH]c(=O)[nH]c3c2)CC1,-2.986
9,Cc1nc(CNC(=O)NC2CCN(c3ncccc3Cl)C2)oc1C (configuration not stated),-13.94
10,CN(Cc1cscn1)C1CCN(C(=O)OC(C)(C)C)CC1,-0.6066
11,CCN1CCCC12CCN(C(=O)c1nccn1C)CC2.O=C(O)C(F)(F)F,-7.491
12,Cc1noc(CS(=O)(=O)CC(=O)NC(C)c2ccccc2)n1 (configuration not stated),-0.1878
13,CC(C)c1ncc(S(C)(=O)=O)c(C2CCCNC2)n1 (configuration not stated),16.25
14,CC(C)c1nn(CC(=O)N2CCCC2)c(=O)c2c1cnn2C(C)(C)C,46.37
15,COC[C@@H]1CN(C)C(=O)[C@@H]2CCN(Cc3ccco3)CC[C@H]12,-1.368
16,COC(=O)N1CCC(c2nnc(Cn3ccnc3)n2C)CC1,110.5
17,Cc1cc(NC2CCN(c3ccccc3)C2)n2ncnc2n1 (configuration not stated),-12.56
18,CC(NCCn1cccn1)c1ccccc1Cl (configuration not stated),12.43
19,CC(C)NC(=O)[C@@H]1C[C@H](N)CN1C(=O)c1cc2ccccc2[nH]c1=O,-13.02
20,Cc1nn(C)c(Cl)c1CNCc1ccc(OCC(N)=O)cc1,6.399
21,O=C(COc1ccc2c(c1)CCC2)N1CCOCC1c1ncon1 (configuration not stated),-4.669
22,CN1CCCN(Cn2nc(-c3ccccc3F)ccc2=O)CC1,154.5
23,CN(C)C(=O)Cc1ccc(NC(=O)NC2CC2)cc1,-3.674

row,Compound,Percent Effect [%]
1,CC(C)c1nc2c(n1C)CCN(CC(=O)Nc1nccs1)C2,-1.818
2,CC(C)(C)N1CC(C(=O)NCc2nc(C3CCCCC3)no2)CC1=O (configuration not stated),-1.29
3,COc1ccc([C@@H]2CN(C(=O)CCC(F)(F)F)C[C@H]2NC(C)=O)cc1,11.36
4,O=C(C1CCC1)N1CCCn2nc(CNc3ncccn3)cc2C1,131.9
5,COc1ccc(F)cc1-c1nc2c([nH]1)c(C1CC1)nn2C,5.431
6,CC(C)CNC(=O)COc1cccc[n+]1[O-],-1.693
7,COc1ccccc1CC(NC(=O)N1CCOCC1)C(C)C (configuration not stated),-8.474
8,CCOC(=O)c1ccc(NC(=O)c2cc3c([nH]c2=O)CCCC3)cc1,-8.889
9,O=C1CCC2(CCCN(C(=O)c3cccnc3)CC2)N1 (configuration not stated),-2.669
10,COc1cccn(CC(=O)N(C)CCC2CCOCC2)c1=O,-97.94
11,Cc1cnccc1CN(C)C(=O)c1ccc(Cn2cnnn2)cc1,-17.07
12,O=C(Nc1ccc(F)cc1)C1CNCCN1C(=O)CSc1ccncc1 (configuration not stated),-2.751
13,CN1Cc2c(C(=O)Nc3cccnc3)ncn2-c2ccccc2S1(=O)=O.O=C(O)C(F)(F)F,-4.618
14,Cc1nn(-c2ccccc2)c(C)c1-c1ccnc(N2CCCOCC2)n1,7.099
15,O=C1[C@@H]2C[C@H](O)CCN2C(=O)CN1CCSc1ccccn1,99.26
16,CN1[C@H]2CC[C@@H]1CN(C(=O)c1nnc3n1CCCCC3)CC2,-0.7264
17,Cn1cc(CN(C(=O)c2ccc3ncsc3c2)C2CC2)cn1,77
18,COC[C@@]12CC[C@@H](N3CCOCC3)C[C@H]1CCN(c1cnccn1)C2,11.4
19,Cc1ccc(CN2CCC3(CCC3NC(=O)c3ccn(C)c3)CC2)s1.O=C(O)C(F)(F)F (configuration not stated),90.78
20,Cn1ccc(C(=O)N2CCN(c3nccs3)CC2)cc1=O,97.2
21,Cc1noc(Cl)c1CC(=O)N1CCCC(n2cccn2)C1 (configuration not stated),-0.9782
22,COc1ccsc1C(=O)Nc1cc(CN2CCOCC2)ccc1C,-3.737
23,Cc1cc(NC(=O)N(C)C2CCCN(c3ccccc3)C2=O)n(C)n1 (configuration not stated),12.64
